Assay [1] deals with Lysosomal acid glucosylceramidase (Homo sapiens) (UniProt P04062). Briefly: Glucocerebrosidase-p2 (AID 348; in the data active means potency below about 10 µM; further: potency means the concentration at half of the fitted maximal effect). Conditions: purified GBA, blue fluorogenic substrate, 40 min. Summed up:
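Compounds titrated from 0.6 nM upwards against 0.2 nM enzyme in pH 5.9 citric acid/KH2PO4, taurocholate, tween-20; blue fluorogenic substrate 80 uM, 40 min room temperature, stopped and read Ex 365/Em 440 for AC50.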

Assay [2] can be described thus: AP1 Signaling Pathway (AID 357). Further: on the % scale 0 is the no-effect control and ±100 the full control effect. The following applies: ME-180 AP-1-bla reporter, EGF-induced, beta-lactamase ratio, 5 h; at 7.69 µM (top of the series) unless noted. Summed up: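 AP-1-bla ME-180 cells with beta-lactamase reporter under AP-1 response element, stimulated with EC50 EGF; compounds titrated, 5 hours at 37 degrees Celsius. CCF4 read at 460/530 nm ratio; positive and negative modulators judged by AC50.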

Assay [3] can be described thus: Stat Signaling Pathway (AID 446).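 Further: ME-180 cervical cancer cells given 40 pM IL-6 alongside compound; SIE-controlled beta-lactamase reporter measured as 460/530 nm FRET emission ratio; on the % scale 0 is the no-effect control and ±100 the full control effect.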 The following applies: ME-180 (cervical carcinoma) SIE beta-lactamase reporter, IL-6 stimulated, 5 h; at 7.69 µM (top of the series) unless noted. The essentials:
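ME-180 SIE-bla cells; overnight plating; cpd + IL-6 40 pM, 5 h, 37 C; LiveBLAzer 2.5 h RT; 460/530 nm emission ratio. Normalized to 300 pM IL-6 and 125 nM JAK inhibitor controls.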

Assay [4] concerns the target Glucocorticoid receptor (Homo sapiens) (UniProt P04150). Briefly: GR-GFP Redistribution (AID 450;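 active means compounds whose dose series gives a full or clear partial fitted curve of increased nuclear translocation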; further: potency means the concentration at half of the fitted maximal effect). The following applies: U2OS GR-GFP nuclear translocation, laser cytometry, 2 h.
For assay [5] the target is unchanged. Briefly: GR-EFC Redistribution (AID 451; calls by dose curve; further: potency means the concentration at half of the fitted maximal effect). Conditions: CHO-K1 GR-EFC translocation, beta-gal luminescence, 2 h. Summed up: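 Translocation of GR-ED fusion to nuclear EA restores b-gal, read by luminescence after 1 h room-temperature detection. Engineered CHO-K1 biosensor cells, 1,000/well, exposed 2 h at 37 C to titrations up to 46 uM final.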
The target of assay [6] is Mitogen-activated protein kinase 10 (Mus musculus) (UniProt Q61831). The assay can be described thus: JNK3 AlphaScreen Assay (AID 530).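 Further: kinase came from lysate of stimulated human HepG2 cells; signal reports phosphorylation of biotinylated GST-cJun 1-79 at Ser73 with 10 µM ATP; on the % scale 0 is the no-effect control and ±100 the full control effect.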 The following applies: JNK3 lysate, c-Jun phosphorylation; series mostly up to 11.4 µM. Summed up: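 Room-temperature AlphaScreen kinase assay; pre-activated HepG2 lysate as JNK3 source, biotin-GST-cJun(1-79) substrate, 10 uM ATP, compound 15 min preincubation.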
(In general: Alpha assays give light when donor and acceptor beads are brought close together.)

In assay [7] the target is 3',5'-cyclic-AMP phosphodiesterase 4B (Homo sapiens) (UniProt Q07343). The assay can be described thus: qHTS Assay for Inhibitors of PDE-IV (AID 607; active means well fitted activation curve with a large enough effect in the main read-out, with a control signal flat, not every such curve was filed as active; further: % of control where 0% means no effect). The following applies: HEK293 ACTOne CNG channel cells, membrane potential fluorescence; series mostly up to 22.9 µM. Summed up: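 ACTOne HEK293 cells carry a modified cAMP-gated CNG channel and express endogenous PDE4; plated 1000 cells/well, compounds up to 22.9 uM final. Membrane-potential dye fluorescence (ex 535/em 590) was read; parental cells received 10 uM forskolin + 100 uM RO 20-1724.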

Assay [8] deals with Cytochrome P450 3A4 (Homo sapiens) (UniProt P08684). Briefly: qHTS Assay for Activators of Cytochrome P450 3A4 (AID 885; active means well fitted curve in the direction sought with a large enough effect; an effect the other way counts as inactive or inconclusive; further: nearly all actives have a fitted effect of over 65% in size). Conditions: recombinant CYP3A4, Luciferin-PPXE luminescence, 60 min; series mostly up to 11.4 µM. Summed up:
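20nM CYP3A4 + 25uM Luciferin-PPXE (=KM), 200mM KPO4; cpd 10 min RT; NADPH regen, 60 min RT; stop w/ detection buffer, 20 min; luminescence. Normalized to 57 uM ketoconazole.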
In general terms: qHTS replaces the single test concentration by a dilution series.

Assay [9] addresses Cytochrome P450 1A2 (Homo sapiens) (UniProt P05177). Briefly: p450-cyp1a2 (AID 410; calls by dose curve; further: potency means the concentration at half of the fitted maximal effect;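 on activity change, negative = inhibition: -100% = full effect of reference inhibitor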). Conditions: recombinant CYP1A2, luciferin-ME demethylation, luminescence; series mostly up to 11.4 µM. The essentials:
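Human CYP1A2 (20nM) demethylated Luciferin-ME at its Km (100uM) in 100mM KPO4. After 10 min compound preincubation, NADPH regeneration ran the reaction 60 min at room temperature. Luciferin was read by luminescence, normalized to 57 uM furafylline.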

Assay [10] can be described thus: NFAT Signaling Pathway (AID 444).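 Further: carbachol stimulus at about its EC50 of 1 µM final; on the % scale 0 is the no-effect control and ±100 the full control effect.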 Conditions: Jurkat NFAT-bla M1, carbachol, beta-lactamase ratio, 5 h; at 7.69 µM (top of the series) unless noted. Summed up: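 Read-out: CCF4 FRET ratio (460 nm/530 nm) after 1 h RT dye loading, used for %activity and AC50 from titration series. Cells: Jurkat NFAT-β-lactamase/M1 line, treated with compound plus 1 uM carbachol for 5 h, 37 °C.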

The target of assay [11] is Cytochrome P450 2D6 (Homo sapiens) (UniProt P10635). The assay can be described thus: qHTS Assay for Inhibitors and Substrates of Cytochrome P450 2D6 (AID 891; active means well fitted curve in the direction sought with a large enough effect; an effect the other way counts as inactive or inconclusive; further: potency means the concentration at half of the fitted maximal effect; nearly all actives have a fitted effect of over 60% in size). The following applies: recombinant CYP2D6, luciferin-ME EGE luminescence; series mostly up to 11.4 µM. Summed up:
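Human CYP2D6 (5 nM) with 30 uM Luciferin-ME EGE (at Km) in 100 mM KPO4, compound preincubated 10 min, then NADPH regeneration system for 60 min at room temperature. Luciferin read by luminescence; normalized to 1.43 uM quinidine.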

Assay [12] has as its target Cytochrome P450 2C9 (Homo sapiens) (UniProt P11712). Briefly: qHTS Assay for Inhibitors and Substrates of Cytochrome P450 2C9 (AID 883; active means well fitted curve in the direction sought with a large enough effect; an effect the other way counts as inactive or inconclusive; further: potency means the concentration at half of the fitted maximal effect; nearly all actives have a fitted effect of over 60% in size). The following applies: recombinant CYP2C9, luciferin-H luminescence, 60 min; series mostly up to 11.4 µM. Summed up:
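Inhibition of CYP2C9 is scored as loss of luminescence, with 57uM sulphaphenazole defining 100% inhibition. Substrate Luciferin-H is used at 100uM, equal to its KM; enzyme at 10nM in 25mM KPO4, 60 min at 37C with NADPH regeneration.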

The target in assay [13] is Cytochrome P450 2C19 (Homo sapiens) (UniProt P33261). The assay can be described thus: qHTS Assay for Inhibitors and Substrates of Cytochrome P450 2C19 (AID 899; active means well fitted curve in the direction sought with a large enough effect; an effect the other way counts as inactive or inconclusive; further: potency means the concentration at half of the fitted maximal effect; nearly all actives have a fitted effect of over 60% in size). The following applies: recombinant CYP2C19, luciferin-H EGE luminescence; series mostly up to 11.4 µM. The essentials: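 5nM enzyme + 10uM Luciferin-H EGE (=KM), 50mM KPO4; cpd pin-transferred, 10 min 37C; NADPH regen, 60 min 37C; stopped w/ luciferin detection reagent, 20 min; luminescence. Normalized to 57uM ketoconazole (AC100).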

The structures appear in SMILES notation. A number with no mark means an inactive call. Records with an inconclusive call do not appear. Active and inactive are the calls of the source. Unless noted, the call rests on the fitted dose curve; in most records, active means well fitted curve in either direction with a large enough effect (not every such curve was filed as active); inconclusive means small, poorly fitted or top-dose-only effect, or another doubt; inactive means flat fitted curve, though single readings scatter.

Glucocorticoid receptor (Homo sapiens), sequence (P04150 whole entry, looked up, the tested form may be a part): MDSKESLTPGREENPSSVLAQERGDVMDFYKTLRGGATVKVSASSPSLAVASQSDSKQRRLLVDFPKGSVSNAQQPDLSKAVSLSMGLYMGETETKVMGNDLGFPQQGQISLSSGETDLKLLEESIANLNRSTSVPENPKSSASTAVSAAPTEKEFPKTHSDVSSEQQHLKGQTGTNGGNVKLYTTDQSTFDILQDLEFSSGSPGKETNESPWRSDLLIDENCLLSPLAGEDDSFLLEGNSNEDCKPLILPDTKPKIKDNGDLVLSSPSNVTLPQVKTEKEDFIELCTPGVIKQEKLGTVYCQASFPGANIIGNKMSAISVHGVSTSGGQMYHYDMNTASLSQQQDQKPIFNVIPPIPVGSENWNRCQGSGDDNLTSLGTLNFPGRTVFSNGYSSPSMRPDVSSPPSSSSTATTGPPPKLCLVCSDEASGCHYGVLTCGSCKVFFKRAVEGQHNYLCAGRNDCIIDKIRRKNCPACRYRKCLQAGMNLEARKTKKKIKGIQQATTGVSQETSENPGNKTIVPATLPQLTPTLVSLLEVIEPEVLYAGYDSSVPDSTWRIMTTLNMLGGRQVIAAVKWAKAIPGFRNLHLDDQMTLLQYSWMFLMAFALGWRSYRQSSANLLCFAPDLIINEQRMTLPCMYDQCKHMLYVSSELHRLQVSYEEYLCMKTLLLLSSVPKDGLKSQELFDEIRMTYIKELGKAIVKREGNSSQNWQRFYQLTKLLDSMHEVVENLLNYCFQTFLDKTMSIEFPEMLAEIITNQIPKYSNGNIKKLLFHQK
Cytochrome P450 1A2 (Homo sapiens), sequence (P05177 whole entry, looked up): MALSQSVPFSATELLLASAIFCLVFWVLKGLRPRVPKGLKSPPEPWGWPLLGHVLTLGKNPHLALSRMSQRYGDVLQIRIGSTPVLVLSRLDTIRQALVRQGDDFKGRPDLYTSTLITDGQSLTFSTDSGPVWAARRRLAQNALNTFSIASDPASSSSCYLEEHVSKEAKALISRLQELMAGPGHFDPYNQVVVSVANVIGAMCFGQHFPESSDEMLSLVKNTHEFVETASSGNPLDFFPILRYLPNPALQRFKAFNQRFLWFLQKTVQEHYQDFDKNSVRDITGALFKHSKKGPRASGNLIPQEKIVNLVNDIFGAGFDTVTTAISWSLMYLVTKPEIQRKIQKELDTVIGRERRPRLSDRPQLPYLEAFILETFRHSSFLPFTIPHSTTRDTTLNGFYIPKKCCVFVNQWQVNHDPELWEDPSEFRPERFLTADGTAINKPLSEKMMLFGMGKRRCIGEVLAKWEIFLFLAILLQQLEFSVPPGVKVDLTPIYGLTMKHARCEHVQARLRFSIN
3',5'-cyclic-AMP phosphodiesterase 4B (Homo sapiens), sequence (Q07343 whole entry, looked up): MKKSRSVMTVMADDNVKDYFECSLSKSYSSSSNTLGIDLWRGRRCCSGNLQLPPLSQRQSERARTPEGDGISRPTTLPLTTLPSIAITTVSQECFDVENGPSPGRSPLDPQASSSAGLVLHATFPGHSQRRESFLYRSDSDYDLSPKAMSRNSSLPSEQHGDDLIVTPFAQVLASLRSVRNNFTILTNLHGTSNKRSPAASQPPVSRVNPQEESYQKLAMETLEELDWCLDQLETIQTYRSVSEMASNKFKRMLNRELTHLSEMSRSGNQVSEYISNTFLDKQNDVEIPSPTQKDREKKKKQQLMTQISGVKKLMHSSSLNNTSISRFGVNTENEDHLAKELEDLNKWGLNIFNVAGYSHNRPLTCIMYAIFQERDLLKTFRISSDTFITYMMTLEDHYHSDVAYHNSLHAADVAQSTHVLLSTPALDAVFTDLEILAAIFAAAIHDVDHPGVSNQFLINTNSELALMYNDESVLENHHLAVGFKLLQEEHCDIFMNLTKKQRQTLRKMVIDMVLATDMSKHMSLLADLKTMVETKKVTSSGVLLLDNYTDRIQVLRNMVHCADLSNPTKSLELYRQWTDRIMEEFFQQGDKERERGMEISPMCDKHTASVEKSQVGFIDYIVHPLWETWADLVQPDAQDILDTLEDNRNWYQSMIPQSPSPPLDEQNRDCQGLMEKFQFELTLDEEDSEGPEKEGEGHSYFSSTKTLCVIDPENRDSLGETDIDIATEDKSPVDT
Lysosomal acid glucosylceramidase (Homo sapiens), sequence (P04062 whole entry, looked up): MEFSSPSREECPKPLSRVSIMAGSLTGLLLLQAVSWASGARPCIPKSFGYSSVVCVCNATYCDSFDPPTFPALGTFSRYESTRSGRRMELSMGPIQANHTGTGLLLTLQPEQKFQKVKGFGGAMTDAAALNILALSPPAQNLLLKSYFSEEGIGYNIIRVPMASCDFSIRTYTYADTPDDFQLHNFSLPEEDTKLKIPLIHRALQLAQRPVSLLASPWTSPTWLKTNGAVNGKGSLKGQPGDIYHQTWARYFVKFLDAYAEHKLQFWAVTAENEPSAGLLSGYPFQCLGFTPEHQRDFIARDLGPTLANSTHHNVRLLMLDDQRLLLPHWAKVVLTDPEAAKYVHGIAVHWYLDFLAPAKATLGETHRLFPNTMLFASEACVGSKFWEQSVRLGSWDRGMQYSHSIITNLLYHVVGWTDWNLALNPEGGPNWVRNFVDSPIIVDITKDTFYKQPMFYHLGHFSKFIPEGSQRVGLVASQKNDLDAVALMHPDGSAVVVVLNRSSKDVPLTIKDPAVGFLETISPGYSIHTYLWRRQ
Cytochrome P450 3A4 (Homo sapiens), sequence (P08684 whole entry, looked up): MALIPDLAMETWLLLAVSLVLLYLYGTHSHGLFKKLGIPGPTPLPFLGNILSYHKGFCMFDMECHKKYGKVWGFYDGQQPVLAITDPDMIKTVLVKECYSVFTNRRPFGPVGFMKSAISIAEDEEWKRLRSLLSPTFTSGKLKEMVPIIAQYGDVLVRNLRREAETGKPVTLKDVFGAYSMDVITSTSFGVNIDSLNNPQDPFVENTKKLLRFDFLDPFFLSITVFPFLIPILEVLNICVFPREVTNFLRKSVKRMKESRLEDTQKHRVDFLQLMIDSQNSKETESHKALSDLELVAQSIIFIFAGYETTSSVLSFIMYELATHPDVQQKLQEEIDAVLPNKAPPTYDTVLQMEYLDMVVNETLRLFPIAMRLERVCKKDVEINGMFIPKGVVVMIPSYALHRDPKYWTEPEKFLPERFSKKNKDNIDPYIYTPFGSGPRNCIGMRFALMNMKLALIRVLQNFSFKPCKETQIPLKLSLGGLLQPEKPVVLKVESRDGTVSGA
Cytochrome P450 2C9 (Homo sapiens), sequence (P11712 whole entry, looked up): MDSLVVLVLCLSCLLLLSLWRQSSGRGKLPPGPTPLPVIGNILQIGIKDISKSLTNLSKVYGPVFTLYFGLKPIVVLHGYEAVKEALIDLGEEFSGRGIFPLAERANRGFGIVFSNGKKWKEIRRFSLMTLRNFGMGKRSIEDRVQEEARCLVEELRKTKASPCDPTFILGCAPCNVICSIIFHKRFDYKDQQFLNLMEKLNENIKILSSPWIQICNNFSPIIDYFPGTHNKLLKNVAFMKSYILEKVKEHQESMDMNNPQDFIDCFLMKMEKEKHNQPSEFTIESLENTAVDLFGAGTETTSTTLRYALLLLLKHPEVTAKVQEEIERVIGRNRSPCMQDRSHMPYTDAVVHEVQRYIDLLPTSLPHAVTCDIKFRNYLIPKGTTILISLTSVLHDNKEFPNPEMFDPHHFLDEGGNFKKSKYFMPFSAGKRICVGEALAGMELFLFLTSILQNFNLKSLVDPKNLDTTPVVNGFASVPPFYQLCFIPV
Cytochrome P450 2D6 (Homo sapiens), sequence (P10635 whole entry, looked up): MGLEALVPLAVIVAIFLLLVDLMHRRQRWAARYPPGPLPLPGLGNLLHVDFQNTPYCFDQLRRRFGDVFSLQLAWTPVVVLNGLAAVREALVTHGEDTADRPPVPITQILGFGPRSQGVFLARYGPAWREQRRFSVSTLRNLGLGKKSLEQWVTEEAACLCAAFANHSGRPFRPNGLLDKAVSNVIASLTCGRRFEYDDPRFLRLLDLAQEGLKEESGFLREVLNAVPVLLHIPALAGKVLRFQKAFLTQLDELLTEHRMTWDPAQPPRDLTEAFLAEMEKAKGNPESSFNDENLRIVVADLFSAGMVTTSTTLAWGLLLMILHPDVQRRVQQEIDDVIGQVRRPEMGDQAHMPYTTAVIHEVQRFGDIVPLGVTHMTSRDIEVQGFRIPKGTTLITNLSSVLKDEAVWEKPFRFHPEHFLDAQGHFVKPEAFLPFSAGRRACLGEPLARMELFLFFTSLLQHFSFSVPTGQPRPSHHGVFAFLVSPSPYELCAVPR
Cytochrome P450 2C19 (Homo sapiens), sequence (P33261 whole entry, looked up): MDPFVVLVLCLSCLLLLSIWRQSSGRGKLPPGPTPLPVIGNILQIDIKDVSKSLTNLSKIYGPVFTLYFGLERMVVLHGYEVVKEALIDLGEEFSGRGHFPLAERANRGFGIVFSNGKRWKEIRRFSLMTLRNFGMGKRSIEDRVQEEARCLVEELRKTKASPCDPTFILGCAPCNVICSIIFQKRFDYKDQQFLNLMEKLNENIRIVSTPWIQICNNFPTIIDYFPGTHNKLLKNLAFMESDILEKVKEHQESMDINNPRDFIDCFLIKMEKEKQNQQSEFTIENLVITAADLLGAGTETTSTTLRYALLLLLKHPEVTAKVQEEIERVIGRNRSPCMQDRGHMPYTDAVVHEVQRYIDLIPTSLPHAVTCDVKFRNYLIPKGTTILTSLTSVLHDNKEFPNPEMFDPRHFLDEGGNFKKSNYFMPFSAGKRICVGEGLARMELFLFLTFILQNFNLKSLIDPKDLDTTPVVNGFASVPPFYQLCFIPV

As to `O=c1cnc2cnc(N3CCNCC3)nc2n1CCc1ccccc1`, the figures for the Potency in assay [1], in [4] and in [5] were above 11.4 µM, above 9.22 µM and above 46 µM, respectively. In assay [2], the activity change, negative = inhibition is -5.27%. For the same compound, in assay [3], the activity, negative = inhibition was -12.8%. Further, the Potency result in [6], in [7] and in [8] was “inactive” throughout.
With `Fc1cccc(Cl)c1/C=N\N=C1c2ccccc2-c2ccccc21`, the Potency in assay [1] was above 11.4 µM; in assay [4], above 46 µM; in assay [5], above 9.22 µM. The activity change, negative = inhibition in [2] is 13.6%. Further, the activity, negative = inhibition in assay [3] was 6.95%. Also, the Potency entry in assay [6] and in [7] was “inactive” throughout.
On to `COc1ccc2c(c1)N(CC[C@H]1CCCCN1C)c1ccccc1S2`, for which the Potency in [1] is above 11.4 µM; in assay [9] it was 1.26 µM (active); in [4], above 46 µM; in assay [5], above 9.22 µM; in assay [11], 0.0501 µM (active). For the same compound, the activity change, negative = inhibition in assay [10] is -80.4% (active). The activity, negative = inhibition in assay [3] is -6.74%. In addition, the Potency entry in assay [6] and in assay [7] was “inactive” each time.
On to `Cc1ccc(N=Nc2c(O)c3ccccc3[nH]c2=O)c(S(=O)(=O)N(C)C)c1`, for which the Potency is above 11.4 µM in assay [1], above 46 µM in assay [4] and above 9.22 µM in assay [5]. Also, the activity change, negative = inhibition in assay [9] was -14.6% [at 2.29 µM]; in assay [10], 2.83%. In addition, in assay [3], the activity, negative = inhibition was 3.87%. Further, the Potency entry in assay [6] and in assay [7] was “inactive” each time.
Regarding `Nc1ccc(C(=O)C[C@H](N)C(=O)O)cc1O`, the results for the Potency in assay [1], in assay [4] and in assay [5] were above 11.4 µM, above 46 µM and above 9.22 µM, respectively. Besides, the Potency entry in assay [9], in assay [6] and in assay [7] was “inactive” in each case. Further, the activity change, negative = inhibition in assay [10] was -4.19%. Further, the activity, negative = inhibition in assay [3] was 6.37%.
Consider `O=C(c1ccc([N+](=O)[O-])cc1)[C@@H](Br)[C@@H](Br)c1ccnc2ccccc12`, for which the Potency in assay [1] was above 11.4 µM; in assay [4] it was above 46 µM; in assay [12], 3.16 µM (active); in [13], 1.26 µM (active). Further, in assay [2], the activity change, negative = inhibition was -11.4%. In addition, the Potency entry in [6], in assay [7] and in assay [8] was “inactive” each time.
On to `C[C@]12CC[C@H]3c4ccc(O)cc4CC[C@@H]3[C@H]1CC[C@@H]2OC(=O)CCc1ccccc1`, for which the Potency in assay [1] was above 11.4 µM; in assay [4], above 46 µM; in [5] it was above 9.22 µM. Further, the activity change, negative = inhibition is -13.8% [at 2.29 µM] in [9] and -14.3% in assay [10]. Also, in assay [3], the activity, negative = inhibition was -1.42%. Moreover, the Potency entry in assay [6] and in assay [7] was “inactive” throughout.
For the compound `C[C@@]12C[C@H](O)[C@@H]3[C@H](CCC4=CC(=O)CC[C@]43C)[C@H]1CC[C@@H]2c1csc(-c2ccccc2)n1`, the Potency in assay [1] is above 11.4 µM; in assay [4] it was above 46 µM; in assay [5], above 9.22 µM. Moreover, the activity change, negative = inhibition in [2] is -1.5%. In addition, the Potency result in [6] and in assay [7] was “inactive” throughout.
On to `NCCSS(=O)(=O)CCN`, for which the results for the Potency in [1], in assay [4] and in assay [5] were above 11.4 µM, above 46 µM and above 9.22 µM, respectively. The activity change, negative = inhibition in assay [9] is -17.1% [at 2.29 µM]; in assay [10], 7.63%. Further, the activity, negative = inhibition in assay [3] was -25%. Also, in assay [6], the Potency entry was “inactive”.
On to `Cc1cc(Cl)ccc1OCC(=O)Nc1nc(N)nc(N)n1`, for which the Potency in assay [1] was above 11.4 µM; in assay [4], above 46 µM; in [5], above 9.22 µM. Further, the activity change, negative = inhibition in assay [9] is 2.1% [at 2.29 µM]; in [10] it was 1.27%. Also, the activity, negative = inhibition in assay [3] was -6.25%. Also, the Potency entry in assay [6] and in assay [7] was “inactive” in each case.

Source of the values: PubChem BioAssay (NCATS).
